SMILES strings stand for the structures. Where “and” joins values, the source holds several entries; their conditions need not be identical. Identical values can stand only once. The source holds several records for some structures; these can differ, active in one and inactive in another. Calls of active or inactive are those of the source. How the source made its calls: active means hit-call score of the fitted dose curve at least 0.9, where 1 is the maximum; inactive means score below 0.9.

As usually defined, the AC50 is the midpoint of the concentration-response curve, whichever way the signal moves.

This assay is described as follows: ATG_CRE_CIS: Attagene CIS-FACTORIAL HepG2 Assay for human cAMP Responsive Element (CRE) binding protein 3 (AID 2282926). As to conditions: HepG2 CRE cis-reporter, Attagene multiplexed mRNA; actives raise or lower the signal. As to the method:
ATG_CIS is a cell-based, multiplexed-readout assay that uses HepG2, a human liver cell line, with measurements taken at 24 hours after chemical dosing in a 24-well plate.ATG_CRE_CIS is one of 52 assay component(s) measured or calculated from the ATG_CIS assay. It is designed to make measurements of mRNA induction, a form of inducible reporter, as detected with fluorescence intensity signals by Reverse transcription polymerase chain reaction (RT-PCR) and Capillary electrophoresis technology.Data from the assay component ATG_CRE_CIS was analyzed into 1 assay endpoint. This assay endpoint, ATG_CRE_CIS, was analyzed with bidirectional fitting relative to DMSO as the negative control and baseline of activity. Using a type of inducible reporter, measures of mRNA for gain or loss-of-signal activity can be used to understand the reporter gene at the transcription factor-level as they relate to the gene CREB3. Furthermore, this assay endpoint can be referred to as a primary readout, because this assay has produced multiple assay endpoints where this one serves a reporter gene function. To generalize the intended target to other relatable targets, this assay endpoint is annotated to the dna binding intended target family, where the subfamily is basic leucine zipper.
Human liver HepG2 cells are transiently transfected with multiple reporter transcription units (MRTUs) in 6-well plates using FuGene 6 reagent (Roche; 3 ml FuGene/1 mg DNA). The MRTU constructs are regulated by a cis-regulating element (promoter). […] A major difference between the CIS and TRANS system is that in CIS activities of endogenous TFs are measured, whereas the TRANS assay evaluates changes in activities of exogenous, chimeric NR-Gal4 proteins. […] At the end of 24 hour incubation, total RNA was isolated using TriZol reagent (Invitrogen). The isolated RNA is then reverse-transcribed using oligo(dT) primer and Mo-MLV reverse transcriptase (Invitrogen) with DNAse I (Ambion) treatment for 30 min. The one-tenth of the produced cDNA was amplified by PCR using Taq DNA polymerase (Invitrogen) and two reporter sequence-specific primers. The PCR products were fluorescently labeled by primer extension with 6-arboxyfluorescein (6-FAM) 5'-labeled reporter sequence-specific primer (2 min at 95 C, 20 s at 68 C and 10 min at 72 C) and these products were digested with 5U of HpaI (New England Biolabs) for 2h at 37 C. The fragments were purified using Qiaquick PCR columns (Qiagen), analyzed on an ABI 3130xL genetic analyzer (Applied Biosystems) with peak positions identified by using a set of X-rhodamine (ROX)-labeled MapMarker1000 molecular weight standards (BioVentures). The raw capillary electrophoresis data was processed using Attagraph software (Attagene).
As for `OCCC(F)(F)C(F)(F)C(F)(F)C(F)(F)C(F)(F)C(F)(F)F`, the compound was called inactive and the AC50 was 154 µM (active).

As to `O=[N+]([O-])c1ccc(O)cc1`, the call was inactive.

As to `Oc1cccc(O)c1`, the compound was classed as inactive.

Turning to `CC(C)(C)c1cc(C(C)(C)C)c(O)c(C(C)(C)C)c1`, the outcome was inactive.

Regarding `CCCOC(=O)c1ccc(O)cc1`, the compound was called inactive and the AC50 was 171 µM (active).

Regarding `CN1CCC[C@H]1c1cccnc1`, the compound was classed as inactive.

Take `C#C[C@]1(O)CC[C@H]2[C@@H]3CCC4=CC(=O)CC[C@@H]4[C@H]3CC[C@@]21C`: the result was inactive.

Regarding `CCCCCCCCCCCCCC[N+](C)(C)C`, the outcome was inactive.

With `CCN(CC)CCNc1ccc(CNC=O)c2sc3ccc(OC)cc3c(=O)c12`, the AC50 was 0.53 µM (active).

Take `CCCCCCCCCCCCCCCS(=O)(=O)Oc1ccccc1`: the result was inactive.

On to `Oc1cc2ccccc2c2ccccc12`, for which the result was inactive.

For `Cc1ccc(S(=O)(=O)O)c(C)c1`, the call was inactive.

Consider `CCCOc1sc(C(=O)N2CCC(c3cc(CN)ccc3F)CC2)c(C)c1Br`, for which the call was inactive.

Take `CCC(=C(c1ccc(O)cc1)c1ccc(OCCN(C)C)cc1)c1ccccc1`: the compound was called inactive.

For the compound `O=C(O)Cc1cc(I)c(Oc2cc(I)c(O)c(I)c2)c(I)c1`, the compound was called inactive and the AC50 was 18.3 µM (active).

With `CCCCOCCO`, the call was inactive.

As for `CC[C@H](c1ccc(O)cc1)[C@@H](CC)c1ccc(O)cc1`, the outcome was inactive.

With `CCCCCCC(=O)O`, the call was inactive.

As for `CCCCC(CC)COC(=O)CCCCC(=O)OCc1ccccc1` (stereo not given), the compound was called inactive.

Consider `O=C(OCCOCCOC(=O)c1ccccc1)c1ccccc1`, for which the call was inactive.

As to `COc1cc(CCC(=O)CC(=O)CCc2ccc(O)c(OC)c2)ccc1O`, the outcome was inactive.

Turning to `c1ccc2c(c1)Cc1ccccc1-2`, the compound was called inactive.

For the compound `CC1=C(/C=C/C(C)=C/C=C/C(C)=C/C(=O)O)C(C)(C)CCC1`, the AC50 was 52.4 µM (active) and 3.28 µM (active).

In the case of `O=C(/C=C/c1ccc(O)cc1)CC(=O)/C=C/c1ccc(O)cc1`, the result was inactive.

`CC[C@H](C)[C@@H](C(=O)O)n1sc2ccccc2c1=O`: the compound was called inactive.

`CC(C)CCCCCCOC(=O)CCCCC(=O)OCCCCCCC(C)C`: the call was inactive.

For the compound `ClC1=C(Cl)C(Cl)(Cl)C(Cl)=C1Cl`, the AC50 was 11.9 µM (active) and the compound was called inactive.

For the compound `CCc1nn(C2CCCCC2)c2cc(C3(C#N)CCC(C(=O)O)CC3)ccc12` (stereo not given), the compound was classed as inactive.

As for `CCc1ccc(CCOc2ccc(CC3SC(=O)NC3=O)cc2)nc1` (stereo not given), the call was inactive.

For the compound `CC(O)CO` (stereo not given), the compound was called inactive.

On to `CCCCCCCCCCCCc1ccccc1S(=O)(=O)O`, for which the compound was classed as inactive.

For the compound `CC(=O)CC(C)(C)O`, the call was inactive.

Consider `N#C[C@@H]1CC(F)(F)CN1C(=O)CNC1CC2CCC(C1)N2c1ncccn1` (stereo not given in full), for which the call was inactive.

In the case of `CC(C)(C)c1cccc(C(C)(C)C)c1O`, the AC50 was 146 µM (active).

On to `CC#C[C@]1(O)CC[C@H]2[C@@H]3CCC4=CC(=O)CCC4=C3[C@@H](c3ccc(N(C)C)cc3)C[C@@]21C`, for which the AC50 was 49.8 µM (active) and 47.6 µM (active) and 23.3 µM (active); the call was inactive.
